# In PubChem BioAssay AID2642 (Johns Hopkins Ion Channel Center, 2010):
# Screen size: about 310,000 compounds; about 3,900 (1.3%) were called active.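 The calls were made as follows: active = compounds whose thallium flux B-score, printed positive for inhibition, exceeds three library SD while starting fluorescence stays within three; inactive = the rest.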 The sample as a whole holds a higher share of actives than the screen did.
# Biological target: Potassium voltage-gated channel subfamily KQT member 1 (Homo sapiens) (UniProt P51787)
# Assay: KCNQ1 potassium current blockers – cell-based, thallium flux, high-throughput, primary screen (AID 2642);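 also: channel opened by potassium depolarization with thallium stimulus after 20 min compound exposure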
# Conditions: CHO-K1 KCNQ1, FluxOR thallium flux fluorescence, at 10 µM; hits give high values
# Sequence of Potassium voltage-gated channel subfamily KQT member 1 (Homo sapiens) (P51787 whole entry, looked up): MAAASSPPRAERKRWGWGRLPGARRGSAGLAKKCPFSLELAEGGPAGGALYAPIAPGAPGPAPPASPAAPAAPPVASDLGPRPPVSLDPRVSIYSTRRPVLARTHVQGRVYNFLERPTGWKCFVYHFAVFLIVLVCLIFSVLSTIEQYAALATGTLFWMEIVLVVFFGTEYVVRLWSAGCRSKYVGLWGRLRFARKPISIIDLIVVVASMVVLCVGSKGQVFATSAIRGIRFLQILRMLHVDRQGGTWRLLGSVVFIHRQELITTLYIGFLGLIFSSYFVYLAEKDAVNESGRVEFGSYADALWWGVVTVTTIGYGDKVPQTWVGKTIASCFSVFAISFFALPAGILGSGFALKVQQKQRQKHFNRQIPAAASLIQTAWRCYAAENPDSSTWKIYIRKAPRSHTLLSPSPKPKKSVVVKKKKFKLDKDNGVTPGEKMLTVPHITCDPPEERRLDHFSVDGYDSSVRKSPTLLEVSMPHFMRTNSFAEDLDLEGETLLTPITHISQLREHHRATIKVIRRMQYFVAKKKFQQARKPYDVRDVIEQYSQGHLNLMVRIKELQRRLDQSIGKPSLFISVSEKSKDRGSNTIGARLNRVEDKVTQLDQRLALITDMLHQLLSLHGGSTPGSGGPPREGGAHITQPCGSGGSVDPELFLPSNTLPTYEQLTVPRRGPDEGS
row,SMILES,B-score
1,Cc1csc(NC(=S)Nc2cccc(Cl)c2)n1,inactive
2,Cc1cc(C)c(NC(=O)C[N+](C)(C)CC(O)COc2cccc3ccccc23)c(C)c1 (centres undefined),inactive
3,O=C(COC(=O)c1ccc(S(=O)(=O)N2CCc3ccccc3C2)cc1)NC(=O)NCc1ccco1,inactive
4,CC1Cc2ccccc2N1S(=O)(=O)c1ccc(Cl)nc1 (centres undefined),inactive
5,CCCc1ccc(-c2c(C)sc(NC(=O)c3ccnn3C)c2C#N)cc1,inactive
6,CCOc1ccc(C(=O)NCC(=O)N2CCCCCCC2)cc1OCC,inactive
7,Nc1nnnn1/N=C/c1cc([N+](=O)[O-])ccc1O,inactive
8,COc1ccc(C(=O)NC2CC(C)(C)Cc3c2cnn3-c2ccccc2C)o1 (centres undefined),inactive
9,CCOC(=O)c1cnc(COc2ccccc2Cl)[nH]c1=O,inactive
10,NC(=O)c1ccc(NC(=O)COC(=O)C(Cc2ccccc2)NC(=O)c2ccccc2)cc1 (centres undefined),6 (active)
11,COc1ccc(OC)c(C(=O)NC(CC(N)=O)c2ccc(N3CCC(N4CCCCC4)CC3)c([N+](=O)[O-])c2)c1 (centres undefined),inactive
12,CC(=O)Nc1c2c(nn1-c1cccc(C)c1)CSC2,inactive
13,S=C(NCc1ccco1)Nc1ccc2c(c1)OCCO2,inactive
14,Cc1csc(NC(=O)CSc2nnc(-c3cccnc3)o2)n1,inactive
15,Cc1cccc(NC(=S)NCc2ccc3[nH]c4c(c3c2)CCCC4)c1,6 (active)
16,O=S(=O)(NCCSc1ccccn1)c1ccc(Cl)cc1,inactive
17,Cc1noc(/C=C/c2ccco2)c1S(=O)(=O)N1CCC(C(=O)N2CCc3ccccc32)CC1,inactive
18,CCOC(=O)c1c(NC(=S)NC)sc2c1CCCC2,inactive
19,CCN(C(=O)COC(=O)c1sccc1C)c1c(N)n(Cc2ccccc2)c(=O)[nH]c1=O,inactive
20,CC(Oc1ccc(F)cc1)C(=O)Nc1cc(S(=O)(=O)N2CCOCC2)ccc1N1CCN(C)CC1 (centres undefined),inactive
21,COc1ccc(C)cc1NC(=O)CCC(=O)Nc1nnc(C(F)(F)F)s1,inactive
22,O=C(c1c(F)cccc1F)N1CCN(c2ncc(Br)cn2)CC1,inactive
23,O=C(Nc1nc(-c2ccco2)c(-c2ccco2)s1)c1ccco1,inactive
24,CCCOc1ccc2c3c(c(=O)oc2c1OCCC)CCC3,8 (active)
25,Cc1nn(-c2ncc(C(F)(F)F)cc2Cl)c(=O)n1-c1ccccc1,inactive
26,Cc1ccccc1NC(=O)NCC1CCN(Cc2cccc(Cl)c2)CC1,inactive

row,SMILES,B-score
1,CC(C)N(C(=O)c1ccc(-c2ccccc2F)cc1)C(C)C,inactive
2,Cc1ccc(C(=O)c2c(NC(=O)c3ccccc3)sc(C)c2C)cc1,6 (active)
3,O=C(CCC(=O)c1cccs1)Nc1nc2ccccc2s1,inactive
4,COc1ccccc1Cn1c(C)nnc1-c1cnn(C)c1N,inactive
5,CCCCN(C)CCNC(=O)C1CCCN(S(=O)(=O)c2cccc3nsnc23)C1 (centres undefined),inactive
6,O=C(CC1C(=O)NCCN1Cc1ccc(-c2ccccc2)cc1)NCc1ccncc1 (centres undefined),inactive
7,CCOC(=O)c1ccc(NC(=O)CSc2nnc(COc3ccccc3OC)n2C)cc1,inactive
8,COc1cccc(/C=N/Nc2cc(C)nc(-c3ccccc3O)n2)c1O,7 (active)
9,O=C(O)c1cnn2c(C(F)(F)F)cc(-c3ccccc3)nc12,inactive
10,O=C(NNC(=O)c1csc(-c2cccnc2)n1)Nc1ccc(Cl)cc1,inactive
11,CCOC(=O)C(C)n1cnc2scc(-c3ccc(C)c(C)c3)c2c1=O (centres undefined),6 (active)
12,CCOc1ccc(CC(=O)NC2CCN(Cc3ccccc3)CC2)cc1,inactive
13,O=C(CSc1ccc(-c2cccs2)nn1)Nc1ccccc1F,inactive
14,Cc1cc(C(F)(F)F)nn1-c1nc(-c2ccco2)cc(C(F)(F)F)n1,inactive
15,CCOC(=O)c1ccc(NC(=O)c2cccnc2)cc1,inactive
16,Cc1cccc[n+]1CC(=O)c1ccccc1,inactive
17,CCC(=O)Nc1nc(C)c(C(=O)Nc2cccc(Cl)c2)s1,inactive
18,O=C(Nc1nnc(S(=O)(=O)N2CCCCCC2)s1)c1cccc(Br)c1,7 (active)
19,Cc1nc(C(=O)Nc2ccc(Cl)cc2)sc1C1(C)CC(c2ccccc2)=NO1 (centres undefined),6 (active)
20,CCOC(=O)C1CCN(C(=O)C2CCN(S(=O)(=O)CC)CC2)CC1,inactive
21,O=C(Nc1ccc(N2CCOCC2)nc1)c1c(F)cccc1F,inactive
22,CCOC(=O)c1sc(NC(=O)CSc2ncccn2)c(C#N)c1C,inactive
23,NS(=O)(=O)c1ccc(CCNC(=O)CNC(=O)Cc2ccccc2)cc1,inactive
24,O=C1NC(=Nc2ccc(Cl)cc2)SC1Cc1cccc(Cl)c1Cl (centres undefined),inactive
25,CCN(Cc1nc2ccccc2c(=O)[nH]1)Cc1cc(=O)oc2cc(C)c(C)cc12,inactive
26,CCS(=O)(=O)C1=NSC2=NC(=O)/C(=C\c3cc(C)n(-c4cccc(OC)c4)c3C)C(=N)N21,8 (active)

row,SMILES,B-score
1,CCOC(=O)Cn1c(=O)n(Cc2ccc(OC)cc2)c(=O)c2cccnc21,inactive
2,Cc1ccc(C(=O)NCC(=O)NCc2cc(=O)n(C)c(=O)n2C)cc1,inactive
3,CN(C)C(=O)c1ccc(NC(=O)c2ccccc2-c2ccccc2)cc1,inactive
4,CCCC(C)C(=O)Nc1ccc(NC(C)=O)cc1 (centres undefined),inactive
5,COc1ccc(-c2c(C#Cc3ccccc3)c3ccccc3n2C)cc1,inactive
6,COc1c(N2CCN(C(=S)Nc3ccccc3F)C(C)C2)c(F)cc2c(=O)c(C(=O)O)cn(C3CC3)c12 (centres undefined),inactive
7,CCOC(=O)c1sc(=S)n2c1[nH]c(=O)c1ccc(C(=O)OC)cc12,inactive
8,O=C(NCCCN1CCOCC1)c1ccc2c(c1)N(Cc1cccc(F)c1)C(=O)c1ccccc1S2,inactive
9,Cc1cccc(N2CCC(NCc3c(C(=O)N4CCCCC4)nc4c(C)cccn34)CC2)c1,inactive
10,Cn1nccc1CNC(=O)c1ccnn1C,inactive
11,CC(=O)Nc1cccc(NC(=O)c2ccc3c(c2)CCN3S(C)(=O)=O)c1,inactive
12,C=CCn1c(SCC(N)=O)nnc1-c1cc2c(s1)CCC(CC)C2 (centres undefined),inactive
13,COc1ccc(N(C)S(=O)(=O)c2ccc3c(c2)CC(C)N3C(=O)C2CC2)c(OC)c1 (centres undefined),inactive
14,O=C(NCC1CCCO1)c1cc(-c2ccccc2)nc2ccccc12 (centres undefined),inactive
15,Cc1ccc(N2CCN(S(=O)(=O)c3ccc(F)cc3)CC2)c(C)c1,7 (active)
16,CN(C)N(C)C(=O)C(O)(c1ccccc1)c1ccccc1,inactive
17,CN1CCN(C(CNS(=O)(=O)c2cccs2)c2cccnc2)CC1 (centres undefined),inactive
18,COc1ccc(-c2nc(N)ncc2-c2ccc(Cl)cc2)c(O)c1,inactive
19,CC(C)(C)c1ccc(SCCc2ccncc2)cc1,inactive
20,Cc1cc2nc3c(=O)n(Cc4ccccc4)c(=O)[nH]c3nc2cc1N,8 (active)
21,COC(=O)c1sc(N2CCN(Cc3ccccc3)CC2)nc1N,inactive
22,O=C(Nc1cccc(Cl)c1)c1cc(S(=O)(=O)N2CCCCC2)c[nH]1,inactive
23,CCCc1nnc(SCC(=O)Nc2ccc(C(=O)OCC)cc2)o1,inactive
24,CNC(=O)C1CC(=O)N(Cc2ccc3c(c2)OCO3)C(=Nc2ccc(F)cc2)S1 (centres undefined),inactive
25,CCC(=O)Nc1ccc(C(=O)Nc2ccc3c(c2)C(=O)N(CC2CCCO2)C3=O)cc1 (centres undefined),inactive
26,CC(C)CCN(C(=O)c1csnn1)C(C(=O)NC1CCCC1)c1ccccc1 (centres undefined),inactive

row,SMILES,B-score
1,CC1(C(=O)O)CCC(C(=O)Nc2ccc(Cl)c(Cl)c2)C1(C)C (centres undefined),inactive
2,COc1ccc(C)cc1NC(=S)Nc1ccccc1SC,inactive
3,Cc1ccc(S(=O)(=O)N(C)C)cc1NC(=O)COC(=O)c1c(C)noc1C,inactive
4,S=C(NCc1ccc(Cl)cc1)NC12CC3CC(CC(C3)C1)C2,11 (active)
5,Cc1ccccc1NC(=O)CNc1ccccc1N1CCCCC1,inactive
6,CC(C)(CCl)C(=O)Nc1ccc(Sc2ccc(F)cc2)cc1,9 (active)
7,CCCC(NS(=O)(=O)c1ccc(OC)cc1)C(=O)O (centres undefined),inactive
8,CCOC(=O)C(C)Sc1nc2ccccc2c(=O)n1CC1CCCCC1 (centres undefined),7 (active)
9,CCOC(=O)c1[nH]ncc1CN1CCCC(C(=O)c2ccc(OC)cc2C)C1 (centres undefined),inactive
10,Cc1ccc(CSc2nc(-c3ccccc3)c(C#N)c(=O)[nH]2)cc1,inactive
11,CC(C)c1ccccc1OCC(O)CN(CC(O)COc1cccc2ccccc12)C(C)C (centres undefined),6 (active)
12,CN1CCN(NC(=O)Nc2ccc(Br)cc2)CC1,inactive
13,CC(=O)Nc1ccc(C(=O)N(C2=NC(C)CS2)c2ccc(Cl)cc2)cc1 (centres undefined),inactive
14,CCOc1ccc(S(=O)(=O)N2CCC(C(=O)OCc3ccc(OC)cc3)CC2)cc1,inactive
15,COc1ccc(NC(=O)c2oc3ccc(S(=O)(=O)N4CCOCC4)cc3c2C)cc1,inactive
16,O=C(O)c1ccc2c(=O)n3c(nc2c1)/C(=C/c1ccc(Cl)c([N+](=O)[O-])c1)CC3,inactive
17,CCCCCCOC(=O)NCC(O)c1ccccc1 (centres undefined),inactive
18,CC(C)(C)Cc1nnc(NC(=O)c2cc(-c3ccccc3)nc3ccccc23)s1,11 (active)
19,COCCn1cnc2c1c(=O)n(Cc1ccc(Br)cc1)c(=O)n2Cc1ccccc1,inactive
20,O=C(Nc1nc2ccc([N+](=O)[O-])cc2s1)c1ccc(S(=O)(=O)N2CCCc3ccccc32)cc1,9 (active)
21,Cc1ccc(SCC(=O)NC(=O)NCc2ccco2)c(C)c1,inactive
22,c1ccc2c(NCC3CCCO3)nc(-c3ccncc3)nc2c1 (centres undefined),inactive
23,O=C(CC1C(=O)NCCN1C(=O)c1ccc([N+](=O)[O-])cc1)Nc1cccc(Cl)c1 (centres undefined),inactive
24,CC1(C(=O)N/N=C/c2cc3c(cc2Br)OCO3)CC1(Br)Br (centres undefined),9 (active)
25,COc1ccc(C(=O)C2CCCN(Cc3cccn3-c3ccccn3)C2)c(C)c1 (centres undefined),9 (active)
26,Cc1ccccc1NC(=O)c1cc(S(=O)(=O)Nc2cccc(C(=O)O)c2)ccc1Cl,inactive
